Measured values published in PubChem BioAssay AID2551 (National Center for Advancing Translational Sciences (NCATS), 2010).
Values joined by “and” are separate entries in the source; they are usually repeats but may differ in a detail not shown here. Equal values may be shown once. About 17,000 (5.5%) of roughly 310,000 compounds were called active. Entries that show only a call come without a potency. Not shown: some 11% with an inconclusive outcome. The sample as a whole holds a higher share of actives than the screen did. Unmarked numbers belong to inactive results. Calls come from the whole dose curve; as a rule, active = well fitted inhibition curve with a large enough effect; inconclusive = small, poorly fitted or top-dose-only effect, or effect the other way; inactive = no such curve, though single readings can be large or run the other way.

target: Nuclear receptor ROR-gamma (Mus musculus) (UniProt P51450); assay: qHTS for inhibitors of ROR gamma transcriptional activity; conditions: Drosophila S2 Gal4-RORgamma UAS-luciferase reporter, 20 h; series mostly up to 53.6 µM; note: nearly all actives have a fitted effect of over 60% in size
How it was run: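 Stably transfected Drosophila Schneider cells are the test system, with ROR gamma fused to Gal4 and luciferase under UAS control; luminescence is read after 20 hr of 700 uM copper sulfate induction at ambient temperature.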
Potency is the fitted concentration of half-maximal effect.

Nuclear receptor ROR-gamma (Mus musculus), sequence (P51450 whole entry, looked up, the tested form may be a part): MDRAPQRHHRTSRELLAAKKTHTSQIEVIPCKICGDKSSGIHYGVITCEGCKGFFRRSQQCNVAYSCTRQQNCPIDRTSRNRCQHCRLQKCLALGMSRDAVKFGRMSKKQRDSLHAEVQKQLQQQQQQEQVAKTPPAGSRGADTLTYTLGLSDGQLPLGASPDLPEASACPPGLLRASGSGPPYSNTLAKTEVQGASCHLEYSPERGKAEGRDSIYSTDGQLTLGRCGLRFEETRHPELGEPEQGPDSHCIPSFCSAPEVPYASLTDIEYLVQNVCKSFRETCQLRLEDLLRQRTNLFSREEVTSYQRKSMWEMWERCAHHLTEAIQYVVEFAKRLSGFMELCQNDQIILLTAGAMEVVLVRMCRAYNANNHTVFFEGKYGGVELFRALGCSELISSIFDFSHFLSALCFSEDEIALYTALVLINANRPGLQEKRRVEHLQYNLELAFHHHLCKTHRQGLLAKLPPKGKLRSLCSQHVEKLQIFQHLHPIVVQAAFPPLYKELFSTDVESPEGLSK

SMILES	Potency	activity change, negative = inhibition
Cc1cccc(N(C)C(=O)c2cc(S(=O)(=O)N3CCCCC3)c[nH]2)c1	inactive	
Brc1ccccc1/C=N/Nc1nc2ccccc2o1	2.51 µM (active)	
COc1ccc(C(=O)CCC(=O)Nc2ccc(Cl)cc2)cc1	inactive	
COc1cc(Cl)ccc1OCc1cc(C(=O)N(C)CCc2c(C)n[nH]c2C)no1	inactive	
Nc1[nH]c(=S)nc2nc(-c3ccccc3)c(-c3ccccc3)nc12	3.98 µM (active)	
CCCn1cc(S(=O)(=O)c2ccc(C)cc2)c(=O)c2cc(OCC)ccc21	inactive	
C[C@@H]1CC[C@@]2(OC1)O[C@H]1C[C@H]3[C@@H]4CC=C5C[C@@H](O)[C@H](O)C[C@]5(C)C4CC[C@]3(C)[C@H]1[C@@H]2C (stereo not given in full)	inactive	
CCOc1ncccc1C(=O)OCc1cn2cc(Cl)ccc2n1	inactive	
CCOC(=O)c1c(C(C#N)C#N)cc(C)nc1C		-1.43% [at 10 µM]
CN(C(=O)COC(=O)CNC(=O)C12CC3CC(CC(C3)C1)C2)c1ccccc1	inactive	
Cc1ccc(NC(=O)C2CCCN2C(=O)OCc2ccccc2)cc1C (stereo not given)	inactive	
O=C(Cn1nnc(-c2ccccc2)n1)NCc1ccc2c(c1)OCO2	inactive	
CC(C)c1ccc(C(=O)OC2CCOC2=O)cc1 (stereo not given)	inactive	
COc1ccc(Cl)cc1C(=O)NNC(=S)NC1CCCC1	11.2 µM (active)	
NS(=O)(=O)c1ccc(CCNC(=O)c2nc(CS(=O)(=O)c3ccc(Cl)cc3)no2)cc1	inactive	
CCn1c(O)c(N=NC2=NC(=O)CS2)c2cc(C)ccc21	4.47 µM (active)	
COc1ccc(CNS(=O)(=O)c2ccc(-c3cnc(C4CC4)o3)cc2)cc1	inactive	
CC1(c2ccc3ccccc3c2)NC(=O)N(CC(N)=O)C1=O (stereo not given)	inactive	
O=C(CN(C(=O)CCC(=O)Nc1nccs1)c1ccc(F)cc1)NCc1ccc2c(c1)OCO2	inactive	
COC(=O)c1ccc(/C=N/NC(=O)C(=O)N2CCCCCC2)cc1	inactive	
CCCCCN(C(=O)CCC(=O)OCC(=O)NCc1ccc(OC)cc1)c1c(N)n(CCCC)c(=O)[nH]c1=O	inactive	
COC(=O)c1ccccc1NC(=S)NC(=O)c1ccccc1F	12.6 µM (active)	
C=CCN1CN(S(=O)(=O)c2ccc(OC)cc2)c2nc3ccccc3nc21	inactive	
CC(C)[C@H](NC(=O)N1CC(=O)Nc2ccccc21)C(=O)N[C@@H](Cc1c[nH]c2ccccc12)C(=O)O	inactive	
CC(C(=O)NCCc1ccc(S(N)(=O)=O)cc1)N1C(=O)CC(C)(C)Sc2ccccc21 (stereo not given)	inactive	
Cc1ccccc1NC(=O)Cn1cc(C(=O)C2CC2)c2ccccc21	inactive	
C=CCn1c2ccccc2c2nnc(SCc3[nH]c(=O)[nH]c3C(=O)CCCCC(=O)OCC)nc21	12.6 µM (active)	
COc1cc(NS(=O)(=O)c2ccc3ccccc3c2)c2ncccc2c1	1.12 µM (active) and 178 nM (active)	
COC(=O)Nc1ccc(S(=O)(=O)Nc2cc(OC)nc(OC)n2)cc1	inactive	
N#Cc1cc([N+](=O)[O-])ccc1NCC1CCCO1 (stereo not given)	inactive	
